# Results published in PubChem BioAssay AID485341 (National Center for Advancing Translational Sciences (NCATS), 2010).
# Among all 330,000 compounds or so, about 1,700 (0.52%) were called active. This is one part of a sample in which actives are shown more often than they occur. Calls come from the whole dose curve; as a rule, active = well fitted inhibition curve with a large enough effect; inconclusive = small, poorly fitted or top-dose-only effect; inactive = no such curve, though single readings can be large or run the other way.
# Molecular target: Beta-lactamase (Escherichia coli (strain K12)) (UniProt P00811)
# Assay: qHTS Inhibitors of AmpC Beta-Lactamase (assay without detergent); note: nearly all actives have a fitted effect of over 20% in size;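 for activity change, negative = inhibition: plate controls were no compound for no effect and no enzyme for full effect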
# Conditions: AmpC nitrocefin hydrolysis, absorbance 480 nm, 0.0001% Triton; series mostly up to 57.1 µM; activity change, negative = inhibition: at the top concentration
# Method in brief: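 AmpC (5.3 nM in the dispensed reagent) in 20 mM phosphate pH 7.0 with 0.01% (detergent screen) or 0.0001% Triton X-100 was preincubated with compounds for 15 min at room temperature. Nitrocefin was then added from an 800 uM solution, and hydrolysis was followed at 480 nm.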
# Potency is the fitted concentration of half-maximal effect.
# Beta-lactamase (Escherichia coli (strain K12)), sequence (P00811 whole entry, looked up): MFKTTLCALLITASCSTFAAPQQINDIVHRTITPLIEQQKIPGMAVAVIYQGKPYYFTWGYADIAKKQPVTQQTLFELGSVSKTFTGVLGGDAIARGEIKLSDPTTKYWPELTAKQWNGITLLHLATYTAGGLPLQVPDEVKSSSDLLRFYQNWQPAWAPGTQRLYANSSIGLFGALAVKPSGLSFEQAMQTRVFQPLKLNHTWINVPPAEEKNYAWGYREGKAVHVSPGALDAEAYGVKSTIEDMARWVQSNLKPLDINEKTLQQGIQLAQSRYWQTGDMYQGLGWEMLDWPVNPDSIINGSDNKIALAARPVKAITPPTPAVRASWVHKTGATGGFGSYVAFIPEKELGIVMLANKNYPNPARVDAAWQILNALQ
SMILES,"activity change, negative = inhibition",Potency
O=C(NCCc1csc(-c2ccccc2)n1)c1ccccc1F,-2.06% (inactive),–
COC(=O)C1(C)NC(c2ccc(F)cc2)C2C(=O)N(c3ccccc3)C(=O)C21 (stereo unspecified),-7.33% (inactive),–
COc1ccc2[nH]c(C)c(CCN(Cc3cccs3)C(=S)Nc3ccccc3OC)c2c1,–,0.501 µM (active)
CC(C)N(c1ccccc1)c1ncnc(NCCC(=O)O)c1[N+](=O)[O-],–,0.316 µM (active)
C=CCn1c(C2CC(=O)N(c3ccc(C)cc3)C2)nc2ccccc21 (stereo unspecified),8.29% (inactive),–
O=C(O)CCCN1C(=O)c2ccccc2Sc2ncccc21,-23.4% (inactive),–
O=C1OC(OC(=O)c2ccccc2Br)C(N2CCOCC2)=C1Cl (stereo unspecified),–,4.47 µM (active)
Nc1nc2n(n1)C(c1ccco1)CC(c1ccc(Cl)c(Cl)c1)N2 (stereo unspecified),82.4% (inactive),–
O=C(O)c1ccc(/C=C2\SC(=S)N(NC(=O)c3ccc(Br)cc3)C2=O)cc1,-30.6% (inactive),–
CC(C)CN(C(=O)COC(=O)c1ccc(Cl)c(N)c1)c1c(N)n(Cc2ccccc2)c(=O)[nH]c1=O,–,28.2 µM (active)
Cn1c(O)c(C=Nc2ccc3c(c2)CCC3)c(=O)n(C)c1=O,-16.7% (inactive),–
CN1CCN(Cc2nc3c(c(=O)n(C)c(=O)n3C)n2Cc2cccc3ccccc23)CC1,19.2% (inactive),–
Clc1ccccc1-c1cc(COc2ccc3ccccc3c2)no1,-19.5% (inactive),–
COCCN(CCOC)S(=O)(=O)c1ccc(C(=O)Nc2nc3c(s2)CCc2ccccc2-3)cc1,11.3% (inactive),–
Cc1ccc(C(C)NC(=O)Cn2nc(C)c([N+](=O)[O-])c2C)cc1 (stereo unspecified),-16.3% (inactive),–
COc1ccc(C(C#N)Nc2ccccc2C)cc1 (stereo unspecified),12.4% (inactive),–

SMILES,"activity change, negative = inhibition",Potency
Cn1cc(C(=O)NCc2ccccc2F)cn1,-13.3% (inactive),–
Cc1ncn2cc(-c3ccc(Cl)cc3Cl)[nH]c(=O)c12,-27.9% (inactive),–
CCOC(=O)N1CCN(Cc2nc3c(c(=O)n(C)c(=O)n3C)n2Cc2ccccc2)CC1,-89.9% (inactive),–
COc1ccc(C2N3CC(C)(C)CN23)cc1 (stereo unspecified),-13.2% (inactive),–
COc1ccc(N2CCN(C(=O)CNC(=O)c3ccc(Br)o3)CC2)cc1,-0.595% (inactive),–
Cc1nc(Cl)c2oc3ccccc3c2n1,–,0.158 µM (active)
O=C(CCCn1c(=O)oc2ccccc21)Nc1cccnc1,-14.5% (inactive),–
CC(C)CCN1C(=O)c2ccc(C(=O)Nc3cccc(S(N)(=O)=O)c3)cc2C1=O,-39.5% (inactive),–
Cc1cccc(C)c1NC(=O)CS(=O)CC(=O)N1CCN(c2ccccc2)CC1 (stereo unspecified),8.61% (inactive),–
O=[N+]([O-])c1ccc(N2CCN(S(=O)(=O)c3ccccc3)CC2)cc1N1CCc2ccccc2C1,-9.35% (inactive),–
CCC(C(=O)Nc1ncccn1)(C(F)(F)F)C(F)(F)F,-12.8% (inactive),–
CC(=O)Nc1ccc(S(=O)(=O)Nc2nc(-c3ccc(C(C)(C)C)cc3)cs2)cc1,–,35.5 µM (active)
CCOC(=O)N1CCN(C(=O)CSc2nc(C)nc3c2c(=O)n(C)c(=O)n3C)CC1,-9.25% (inactive),–
CCOC(=O)N1CCN(Cc2oc(CO)cc(=O)c2O)CC1,-9.1% (inactive),–
Cc1csc(=O)n1CC(=O)Nc1ccc(S(C)(=O)=O)cc1,-12.7% (inactive),–
